Screens from PubChem BioAssay.
D3 antag: antagonists of human D3 dopamine receptor; D3R cells, DiscoveRx beta-arrestin luminescence, antagonist mode; stronger effect = lower value; 2.5% of 360,000 active; max response, negative = inhibition, %; AID 652054; in the data active = max response below about -50%; inconclusive = no clear call, values can overlap the other calls; also: % is scaled to controls: 0 for no effect and ±100 for the full control effect
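Cells plated overnight at 1500 cells/well, then exposed to library compounds with dopamine controls for 90 minutes at 37 degrees C. DiscoveRx reagent added for 30–60 minutes at room temperature; luminescence read, quantitative HTS format.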
MBNL1-CUG inh: blocks human MBNL1 binding to CUG repeat RNA. AID 2675. TR-FRET MBNL1-His/biotin-(CUG)12 binding, 665/545 ratio. Q9NR56. Potency, µM (titrated, usually from 57.5 µM), inactives show at the top dose activity change, negative = inhibition, most hits filed as inhibitors. 0.036% of 280,000 active; active = well fitted inhibition curve with a large enough effect in the signal ratio, with a control signal flat, not every such curve was filed as active; inconclusive = small, poorly fitted or top-dose-only effect, or effect the other way, or a change in a side signal; inactive = no such curve, though single readings can be large or run the other way; the % refers to the signal ratio; also: potency is read from the fitted curve at half-maximal effect; % is scaled to controls: 0 for no effect and ±100 for the full control effect
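TR-FRET readout: Ex 340 nm, 665/545 nm emission ratio, normalized to buffer-only (basal) and MBNL1-(CUG)12 controls. Complex of MBNL1-His with Biotin-(CUG)12, compounds 92 nM–58 uM, incubated 60 min at room temperature.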
CBFb RUNX1 block: inhibitors of human CBF-beta and RUNX1 interaction; Q01196+Q13951; AlphaScreen CBFb-His/RUNX1-biotin binding, biochemical; Potency, µM (highest dose often 59.8 µM), inactives show top-dose activity, negative = inhibition, usual class: inhibitors; 230,000 tested, under 10 active; AID 1477; also: % of control where 0% means no effect
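CBFb-His/RUNX1-biotin, 30 nM each, preincubated 20 min RT; compound 15 min RT; Ni + streptavidin beads 50 ng each, 90 min RT; AlphaScreen read.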
PTHR1 agonist: agonists of human PTHR1 parathyroid hormone receptor | Q03431 | HEK293 GP2 PTHR1 cells, GloSensor cAMP luminescence, 1 h | Potency, µM (top dose mostly 115 µM), inactives show at the highest dose activation, usual class: activators | 0.075% of 410,000 active; also: potency is read from the fitted curve at half-maximal effect; nearly all actives have a fitted effect of over 55% in size
Target sequence (Q03431 whole entry, looked up): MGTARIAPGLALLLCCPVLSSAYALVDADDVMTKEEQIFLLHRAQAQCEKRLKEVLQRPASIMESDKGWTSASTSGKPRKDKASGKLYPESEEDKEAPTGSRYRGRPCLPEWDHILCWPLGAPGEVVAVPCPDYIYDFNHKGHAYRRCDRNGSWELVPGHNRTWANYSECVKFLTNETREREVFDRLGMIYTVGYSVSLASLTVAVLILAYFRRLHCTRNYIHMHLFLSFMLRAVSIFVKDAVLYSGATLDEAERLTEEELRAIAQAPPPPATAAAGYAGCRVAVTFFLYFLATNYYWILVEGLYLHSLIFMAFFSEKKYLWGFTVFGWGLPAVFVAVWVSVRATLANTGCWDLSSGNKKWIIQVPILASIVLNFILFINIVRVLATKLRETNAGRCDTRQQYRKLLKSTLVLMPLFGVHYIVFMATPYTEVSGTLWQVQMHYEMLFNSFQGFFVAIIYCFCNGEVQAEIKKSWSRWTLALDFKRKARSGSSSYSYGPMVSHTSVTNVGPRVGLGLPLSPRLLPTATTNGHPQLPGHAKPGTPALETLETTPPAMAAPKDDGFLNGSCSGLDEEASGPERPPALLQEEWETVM
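HEK-293-derived GP2 cells expressing PTHR1 and a GloSensor cAMP reporter, 3,000/well, plated overnight, given luciferin plus IBMX (each 0.5 mM as added) for 1 h at 37 °C, then compound for 1 h at 37 °C. Luminescence was read after 15 min at room temperature.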
DRD3 agonist: D3 dopamine receptor (human) agonism | AID 652048 | D3R DiscoveRx beta-arrestin cells, luminescence, 90 min | P35462 | 0.58% of 410,000 active | max activation, %; in the data active = max activation above about 30%; also: 0% is about no effect
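Agonist-mode cell screen: cells plated at 1500/well and incubated overnight at 37 °C, then exposed to library compounds for 90 min at 37 °C. Detection reagent was added for 30–60 min at room temperature, and luminescence was read.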
a7 integrin act: integrin-mediated muscular dystrophy alleviation activation; 0.064% of 350,000 active; Potency, µM (series often up to 38.3 µM), for inactives: at the highest dose activation, most hits filed as activators; alpha7betagal myoblasts, beta-gal FDG fluorescence, 48 h; AID 624291;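 also: potency is read from the fitted curve at half-maximal effect; 100% = response of the positive control SU9516; nearly all actives have a fitted effect of over 60% in size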
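Alpha7betagal+/- myoblasts (passage 13) were plated 16-24 hr, then exposed to compounds (1:260 dilution of DMSO stock) for 48 hours at 37C. After MPER lysis, β-galactosidase reporter activity was read as FDG fluorescence (ex 480/em 540) after 30 minutes.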
An asterisk follows results filed as active; i = inactive; ? = inconclusive; nt = no result given; [ ] = dose if it differs, or a comment. This is a sample that favours compounds with a hit; in the whole collection about 2.8% have one here. Unless noted, calls follow the shape of the dose curve; as a rule, active = well fitted curve in the direction sought with a large enough effect; inconclusive = small, poorly fitted or top-dose-only effect, or another doubt; inactive = no such curve, though single readings can be large; an effect the other way counts as inactive or inconclusive.

SMILES | D3 antag | MBNL1-CUG inh | CBFb RUNX1 block | PTHR1 agonist | DRD3 agonist | a7 integrin act
COc1cc(OC)nc(NC(=O)COC(=O)c2cccc(Cl)c2)n1 | 6 | -2% | 0% | i | 4 | 20%
Cc1cc(C)c(NC(=O)COC(=O)Cn2nc(-c3ccccc3)oc2=O)c(C)c1 | -55* | nt | nt | i | -6 | 12%
Cc1cn2c(N)c(/C=C3\C=Nc4ccccc43)c(=O)nc2s1 | -25 | nt | -6% | -1% | -4 | 29%
Cc1nc([N+](=O)[O-])c(NCCO)n1Cc1ccccc1 | 8 | 22% | -2% | i | 8 | 1%
Cc1cc(Cl)cc(C)c1OCCNCc1ccccc1 | ? | -2% | nt | -18% | -17 | -44%
COc1ccccc1C(=O)NC(=O)CSc1ccc(C)c(C)c1 | -8 | nt | nt | -17% | 5 | 3%
O=C1c2c(O)cccc2[C@H]([C@@H]2O[C@H](CO)[C@@H](O)[C@H](O)[C@H]2O)c2cc(CO)cc(O)c21 | nt | nt | nt | nt | -21 | nt
CC1CCN(CCCCOc2ccccc2-c2ccccc2)CC1 | -99* | nt | 0% | -6% | -38 | -20%
O=C(NC(NC(=S)Nc1ccc(Cl)cc1Cl)C(Cl)(Cl)Cl)c1cccc([N+](=O)[O-])c1 (stereo not drawn) | -58* | 9% | -25% | -46%[57.5 µM] | -2 | -59%
COc1ccc(F)c(CN2CCCC(CO)(Cc3cccc(Cl)c3)C2)c1 (stereo not drawn) | ? | -8% | nt | i | -14 | 2%
N#Cc1ccc(NC(=O)CN2CCN(c3ccccn3)CC2)cc1 | 12 | 1% | nt | -1% | 49* | ?
COC(=O)/C(=C\c1c(OC)cc(OC)cc1OC)C(=O)c1ccc2c(c1)OCO2 | -93* | nt | -6% | -20% | 13 | 8%
COc1cc(C2C(C(=O)c3cccs3)=C(O)C(=O)N2c2cc(C)on2)ccc1O (stereo not drawn) | 0 | ? | -3% | -2%[57.5 µM] | -2 | 19%
COc1ccc(C(=O)N(C)C2CCCN(Cc3ccccc3F)C2)cc1C (stereo not drawn) | -2 | 7% | nt | i | 1 | 3%
O=C(NCCc1cccs1)c1ccc(Cl)cc1 | -24 | -7% | 6% | -56% | -16 | 9%
Oc1c(C(Nc2nccs2)c2ccc(C(F)(F)F)cc2)ccc2cccnc12 (stereo not drawn) | 27 | 38% | 0% | 12% | 39* | -76%
COc1ccc(NC(=O)c2c(NCc3cccc(F)c3)sc3c2CCC3)c(OC)c1 | nt | nt | nt | -12% | 0 | nt
COc1cccc(CN(C)C(c2ccccc2)c2ccccc2)c1OC | -51* | -3% | nt | -15% | -18 | -5%
Cc1nnc(NC(=O)CSCc2cc(=O)c3ccccc3[nH]2)s1 | nt | nt | nt | 5% | 5 | nt
O=S(=O)(NC(=NC1CCCCC1)c1ccccc1F)c1ccccc1 | -3 | -1% | nt | -13% | 0 | 10µM*
COc1cccc(-c2cccc3c2NC(=O)C3(C)Cc2cccc(F)c2)c1 (stereo not drawn) | -70* | nt | nt | -47% | -11 | nt
Cc1ccc(Cl)cc1N1CCN(C(=O)c2cc(S(=O)(=O)N3CCCCC3)cn2C)CC1 | nt | nt | nt | i | -9 | nt
COc1ccc(C(CNC(=O)c2ccc(C)c(S(=O)(=O)Nc3ccccc3OC)c2)N2CCCC2)cc1 (stereo not drawn) | -93* | -5% | nt | -5% | -23 | -38%
CCCc1ccc(OCC(O)CN2CCN(c3ccccc3)CC2)cc1 (stereo not drawn) | ? | 1% | 4% | -19% | 68* | -23%
CCc1ccccc1NC(=O)CN1CCN(C(=O)CNC(=O)c2ccc(N3CCCC3=O)cc2)CC1 | -24 | nt | nt | 9% | -9 | 4%
SMILES | D3 antag | MBNL1-CUG inh | CBFb RUNX1 block | PTHR1 agonist | DRD3 agonist | a7 integrin act
CC(=O)Nc1ccc(S(=O)(=O)Nc2cccc3cccnc23)cc1 | -18 | 22% | -4% | -32% | -1 | -27%
COc1cccc(-c2cc(C(=O)O)no2)c1 | -17 | -3% | -3% | ? | -12 | 17%
CC1(C)[C@@H](O)CC[C@]2(C)C3C(O)C=C4[C@H]5C[C@@](C)(CO)CC[C@]5(C)CC[C@]4(C)[C@]3(C)CC[C@@H]12 (stereo partly drawn) | 53 | -1% | 9% | -10% | 65* | 5%
O=C(O)c1ccc(Sc2nnc(-c3cccc(Br)c3)o2)c([N+](=O)[O-])c1 | -66* | 0% | 1% | -11% | -2 | -24%
COc1cc(OC)c(NC(=O)C2=C(C)C(=O)OC23CCCCCC3)cc1Cl | nt | nt | nt | -1% | 7 | nt
Cc1c(Cl)cccc1NC(=O)c1ncn(-c2ccccc2)n1 | nt | nt | nt | i | 6 | nt
Cn1c(=O)[nH]c(=O)c2c1nc(SCCN1CCOCC1)n2CCCc1ccccc1 | -5 | 4% | 3% | i | 1 | 4%
CCN(CCO)Cc1csc2cc(C)ccc12 | -6 | nt | -5% | -17% | -38 | 1%
COc1ccc(Br)cc1CNC(=O)c1cc2n(n1)CCCN(Cc1ccc(C)cc1)C2=O | nt | nt | nt | i | 1 | nt
OC[C@H]1O[C@@H](c2nc3ccc(-c4nc(-c5ccc(Br)cc5)no4)cc3[nH]2)C[C@@H]1O | 0 | nt | nt | -55% | -13 | nt
O=C(CCN1CCN(c2ccccc2)CC1)Nc1nccs1 | -64* | -6% | 3% | i | 12 | -20%
C[C@@H](NCCCn1cnc2c(OCc3ccccc3)ncnc21)c1cccc2ccccc12 | ? | nt | nt | -18% | -47 | -42%
Cc1ccc(C2C3=C(CCCC3=O)Nc3[nH]c(=S)[nH]c(=O)c32)cc1 (stereo not drawn) | ? | 8% | 0% | i | -46 | 6%
Cc1cc(C)c2c(CC(=O)NCCc3ccccc3)coc2c1 | -5 | -8% | -3% | i | 34* | 0%
CNc1c(C(=O)O)ccc2c1C(=O)c1ccccc1C2=O | -74* | ? | ? | -4% | -45 | 13%
Cn1nc(-c2ccccc2F)c2cc(C(=O)N3CCN(c4ccccc4F)CC3)sc21 | nt | nt | nt | -36% | 51* | nt
Cc1cccn2c(Nc3ccccc3)c(-c3ccccn3)nc12 | -23 | 46% | ? | -16% | 0 | -20%
COc1ccc(N(C)S(=O)(=O)c2cccc(C(=O)NCC(c3cccs3)N(C)C)c2)cc1 (stereo not drawn) | -67* | nt | nt | -1% | -28 | 0%
